{"source": "ChEMBL document CHEMBL2218924", "about": "“A broad activity screen in support of a chemogenomic map for kinase signalling research and drug discovery” (Biochem J, 2013)", "key": {"[1]": {"target": "T1, Protein kinase C epsilon type (Homo sapiens) (UniProt Q02156)", "T1 sequence (whole entry)": "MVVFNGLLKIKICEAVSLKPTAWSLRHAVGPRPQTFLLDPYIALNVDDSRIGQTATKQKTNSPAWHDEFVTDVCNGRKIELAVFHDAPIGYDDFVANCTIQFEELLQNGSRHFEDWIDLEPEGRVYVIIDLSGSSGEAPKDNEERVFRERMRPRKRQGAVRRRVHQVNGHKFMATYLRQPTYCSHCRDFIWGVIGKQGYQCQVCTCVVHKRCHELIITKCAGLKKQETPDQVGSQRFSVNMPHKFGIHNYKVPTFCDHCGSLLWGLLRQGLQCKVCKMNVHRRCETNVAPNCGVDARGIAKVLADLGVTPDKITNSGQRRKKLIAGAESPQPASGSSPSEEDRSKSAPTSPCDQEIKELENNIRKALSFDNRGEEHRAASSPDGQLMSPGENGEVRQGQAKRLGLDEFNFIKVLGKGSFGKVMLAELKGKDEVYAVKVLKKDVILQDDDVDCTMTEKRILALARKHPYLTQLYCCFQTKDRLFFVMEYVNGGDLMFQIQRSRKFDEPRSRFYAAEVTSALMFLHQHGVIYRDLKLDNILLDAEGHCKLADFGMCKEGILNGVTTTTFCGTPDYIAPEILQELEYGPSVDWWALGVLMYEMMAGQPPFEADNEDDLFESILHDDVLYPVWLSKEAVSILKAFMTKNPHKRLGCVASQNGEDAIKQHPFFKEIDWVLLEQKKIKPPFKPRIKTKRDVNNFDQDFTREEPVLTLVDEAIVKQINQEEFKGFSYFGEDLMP", "settings": "at 1 µM"}, "[2]": {"target": "T1, Protein kinase C epsilon type (Homo sapiens)", "settings": "at 10 µM"}}}
{"smiles": "COc1cc2ncnc(N3CCN(C(=O)Nc4ccc(Oc5ccccc5)cc4)CC3)c2cc1OC", "values": [{"measurement": "residual activity", "setting": "[1]", "result": 96, "unit": "%"}, {"measurement": "residual activity", "setting": "[2]", "result": 90, "unit": "%"}]}
{"smiles": "N#Cc1cnc2cnc(NCc3cccnc3)cc2c1Nc1ccc(F)c(Cl)c1", "values": [{"measurement": "residual activity", "setting": "[1]", "result": 81, "unit": "%"}, {"measurement": "residual activity", "setting": "[2]", "result": 42, "unit": "%"}]}
{"smiles": "Cc1cc2ncc(-c3ccccc3)nc2cc1C", "values": [{"measurement": "residual activity", "setting": "[2]", "result": 100, "unit": "%"}]}
{"smiles": "O=C(O)c1ccc2c3c1cccc3c(=O)n1c3ccccc3nc21", "values": [{"measurement": "residual activity", "setting": "[1]", "result": 112, "unit": "%"}, {"measurement": "residual activity", "setting": "[2]", "result": 109, "unit": "%"}]}
{"smiles": "c1ccc2c(-c3ccncc3)c[nH]c2c1", "values": [{"measurement": "residual activity", "setting": "[1]", "result": 73, "unit": "%"}, {"measurement": "residual activity", "setting": "[2]", "result": 55, "unit": "%"}]}
{"smiles": "Cc1cccc(-c2[nH]c(C(C)(C)C)nc2-c2ccc3c(c2)OCO3)n1", "values": [{"measurement": "residual activity", "setting": "[1]", "result": 80, "unit": "%"}, {"measurement": "residual activity", "setting": "[2]", "result": 91, "unit": "%"}]}
{"smiles": "COc1ccc(S(=O)(=O)N(CCO)c2ccccc2CN(C)C/C=C/c2ccc(Cl)cc2)cc1", "values": [{"measurement": "residual activity", "setting": "[1]", "result": 106, "unit": "%"}, {"measurement": "residual activity", "setting": "[2]", "result": 93, "unit": "%"}]}
{"smiles": "CCC(=O)Nc1ccc2ncnc(Nc3cccc(Br)c3)c2c1", "values": [{"measurement": "residual activity", "setting": "[1]", "result": 79, "unit": "%"}, {"measurement": "residual activity", "setting": "[2]", "result": 110, "unit": "%"}]}
{"smiles": "c1ccc(-c2n[nH]cc2-c2ccnc3ccccc23)nc1", "values": [{"measurement": "residual activity", "setting": "[1]", "result": 74, "unit": "%"}, {"measurement": "residual activity", "setting": "[2]", "result": 89, "unit": "%"}]}
{"smiles": "CN(C)c1ccc(/C=C2\\C(=O)Nc3ccccc32)cc1", "values": [{"measurement": "residual activity", "setting": "[1]", "result": 120, "unit": "%"}, {"measurement": "residual activity", "setting": "[2]", "result": 121, "unit": "%"}]}
{"smiles": "O=Nc1c(-c2c(O)[nH]c3ccccc23)[nH]c2ccccc12", "values": [{"measurement": "residual activity", "setting": "[1]", "result": 106, "unit": "%"}, {"measurement": "residual activity", "setting": "[2]", "result": 91, "unit": "%"}]}
{"smiles": "CO[C@H]1C[C@@H]2CC[C@@H](C)[C@@](O)(O2)C(=O)C(=O)N2CCCC[C@H]2C(=O)O[C@H]([C@H](C)C[C@@H]2CC[C@@H](O)[C@H](OC)C2)CC(=O)[C@H](C)/C=C(\\C)[C@@H](O)[C@@H](OC)C(=O)[C@H](C)C[C@H](C)/C=C/C=C/C=C/1C", "values": [{"measurement": "residual activity", "setting": "[1]", "result": 81, "unit": "%"}, {"measurement": "residual activity", "setting": "[2]", "result": 82, "unit": "%"}]}
{"smiles": "Nc1n[nH]c2nnc(-c3c(-c4ccccc4)nn4ccccc34)cc12", "values": [{"measurement": "residual activity", "setting": "[1]", "result": 101, "unit": "%"}, {"measurement": "residual activity", "setting": "[2]", "result": 41, "unit": "%"}]}
{"smiles": "Cc1cncc2cccc(S(=O)(=O)N3CCCN(C(=O)CN)C[C@H]3C)c12", "values": [{"measurement": "residual activity", "setting": "[1]", "result": 58, "unit": "%"}, {"measurement": "residual activity", "setting": "[2]", "result": 23, "unit": "%"}]}
{"smiles": "Oc1n[nH]c2nnc(-c3c(-c4ccccc4)nn4ccccc34)cc12", "values": [{"measurement": "residual activity", "setting": "[1]", "result": 97, "unit": "%"}, {"measurement": "residual activity", "setting": "[2]", "result": 98, "unit": "%"}]}
{"smiles": "CNc1cc2c(Nc3cccc(Br)c3)ncnc2cn1", "values": [{"measurement": "residual activity", "setting": "[1]", "result": 96, "unit": "%"}, {"measurement": "residual activity", "setting": "[2]", "result": 99, "unit": "%"}]}
{"smiles": "COc1cc2ncnc(Nc3ccc(O)c(Br)c3)c2cc1OC", "values": [{"measurement": "residual activity", "setting": "[1]", "result": 89, "unit": "%"}, {"measurement": "residual activity", "setting": "[2]", "result": 83, "unit": "%"}]}
{"smiles": "Oc1c2ccccc2c2c3c(cccc13)N=N2", "values": [{"measurement": "residual activity", "setting": "[1]", "result": 101, "unit": "%"}, {"measurement": "residual activity", "setting": "[2]", "result": 84, "unit": "%"}]}
